Records with an inconclusive call do not appear. The source made the active and inactive calls. Unless noted, the call rests on the fitted dose curve.
Experiments:
[1] = qHTS assay to identify small molecule antagonists of the sonic hedgehog signaling (Shh) pathway (AID 1259369); further: nearly all actives have a fitted effect of over 45% in size
Method in brief: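 Screening used 3T3Gli1-Luc cells at 2,000 per well, compounds delivered in DMSO, and conditioned medium as agonist stimulus; plates incubated 24hr at 37 C and 5% CO2 before a 30min luciferase step.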

[2] = qHTS assay to identify small molecule agonists of the androgen receptor (AR) signaling pathway in the presence of an antagonist - cell viability counter screen (AID 1259379; active means well fitted curve in the direction sought with a large enough effect in the repeat runs; an effect the other way counts as inactive or inconclusive; further: nearly all actives have a fitted effect of over 25% in size; further: potency means the concentration at half of the fitted maximal effect;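 on activity change, negative = cytotoxicity: MDA-kb2 human breast cancer cells carrying an MMTV luciferase reporter; series mostly up to about 92 µM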)
Method in brief: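 In MDA-kb2 cells (human breast carcinoma, MMTV-luciferase), compounds at 15 concentrations plus 3.0uM nilutamide; 16 hr, 37C, 0% CO2; CellTiter-Fluor fluorescence read for viability.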

[3] = qHTS assay to identify small molecule antagonists of the estrogen receptor beta (ER-beta) signaling pathway - cell viability counter screen (AID 1259382; active means well fitted curve in the direction sought with a large enough effect in the repeat runs; an effect the other way counts as inactive or inconclusive; further: series mostly up to about 92 µM; nearly all actives have a fitted effect of over 55% in size)
Method in brief: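 Tox21 10K library tested in qHTS format on ER-beta-bla HEK293T cells stimulated with 1nM E2; 16 hr treatment at 37C. Same-well CellTiter-Glo luminescence served as the cell viability measure.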

[4] = target: Estrogen receptor (Homo sapiens) (UniProt P03372); experiment: qHTS assay to identify small molecule agonists of the estrogen receptor alpha (ER-alpha) signaling pathway in the presence of an antagonist (AID 1259383); further: top concentration of the series differs between compounds; nearly all actives have a fitted effect of over 15% in size
Estrogen receptor (Homo sapiens), sequence (P03372 whole entry, looked up): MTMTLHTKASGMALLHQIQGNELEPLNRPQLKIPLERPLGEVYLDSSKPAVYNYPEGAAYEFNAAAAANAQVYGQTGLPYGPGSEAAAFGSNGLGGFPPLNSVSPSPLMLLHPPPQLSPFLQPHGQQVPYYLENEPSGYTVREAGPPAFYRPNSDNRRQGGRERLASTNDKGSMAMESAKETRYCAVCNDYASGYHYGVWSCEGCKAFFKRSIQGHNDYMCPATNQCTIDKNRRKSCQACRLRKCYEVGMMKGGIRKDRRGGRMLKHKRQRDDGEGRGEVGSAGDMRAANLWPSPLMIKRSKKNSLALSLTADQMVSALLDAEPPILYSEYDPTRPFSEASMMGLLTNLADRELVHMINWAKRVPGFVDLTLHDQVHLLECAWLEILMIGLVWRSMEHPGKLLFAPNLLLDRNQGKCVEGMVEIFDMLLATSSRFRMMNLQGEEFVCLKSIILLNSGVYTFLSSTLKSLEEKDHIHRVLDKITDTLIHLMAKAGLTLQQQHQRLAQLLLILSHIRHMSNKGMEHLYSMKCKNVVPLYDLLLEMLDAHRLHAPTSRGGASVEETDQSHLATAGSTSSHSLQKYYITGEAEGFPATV
Method in brief: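 In VM7Luc4E2 cells, 4,000 per well, compounds at 15 concentrations were co-incubated 22hr at 37C with 10.0nM final ICI-182,780. Luminescence from the stably transfected 4×ERE-luciferase reporter was recorded 30min after ONE-Glo addition.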

[5] = qHTS assay to identify small molecule agonists of the estrogen receptor beta (ER-beta) signaling pathway - cell viability counter screen (AID 1259380; active means well fitted curve in the direction sought with a large enough effect in the repeat runs; an effect the other way counts as inactive or inconclusive; further: nearly all actives have a fitted effect of over 30% in size; further: potency means the concentration at half of the fitted maximal effect)
Method in brief: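 Viability of ER-beta-UAS-bla HEK293T cells was determined by CellTiter-Glo luminescence following 16 hr treatment with test compounds at 37C.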

[6] = qHTS assay to identify small molecule agonists or antagonists of the thyroid stimulating hormone receptor (TSHR) signaling pathway - wild type cell line counter screen (AID 1259384)
Method in brief: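 Wild-type Hek293 cells, 800/well, 18 h at 37C, then compound with Ro20-1724 for 30 min RT. cAMP by HTRF (cAMP-d2/anti-cAMP cryptate), 1 h RT, fluorescence read. 15 concentrations, triplicates.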

[7] = target: Thyrotropin receptor (Homo sapiens) (UniProt P16473); experiment: qHTS assay to identify small molecule antagonists of the thyroid stimulating hormone receptor (TSHR) signaling pathway (AID 1259385); further: nearly all actives have a fitted effect of over 20% in size
Thyrotropin receptor (Homo sapiens), sequence (P16473 whole entry, looked up): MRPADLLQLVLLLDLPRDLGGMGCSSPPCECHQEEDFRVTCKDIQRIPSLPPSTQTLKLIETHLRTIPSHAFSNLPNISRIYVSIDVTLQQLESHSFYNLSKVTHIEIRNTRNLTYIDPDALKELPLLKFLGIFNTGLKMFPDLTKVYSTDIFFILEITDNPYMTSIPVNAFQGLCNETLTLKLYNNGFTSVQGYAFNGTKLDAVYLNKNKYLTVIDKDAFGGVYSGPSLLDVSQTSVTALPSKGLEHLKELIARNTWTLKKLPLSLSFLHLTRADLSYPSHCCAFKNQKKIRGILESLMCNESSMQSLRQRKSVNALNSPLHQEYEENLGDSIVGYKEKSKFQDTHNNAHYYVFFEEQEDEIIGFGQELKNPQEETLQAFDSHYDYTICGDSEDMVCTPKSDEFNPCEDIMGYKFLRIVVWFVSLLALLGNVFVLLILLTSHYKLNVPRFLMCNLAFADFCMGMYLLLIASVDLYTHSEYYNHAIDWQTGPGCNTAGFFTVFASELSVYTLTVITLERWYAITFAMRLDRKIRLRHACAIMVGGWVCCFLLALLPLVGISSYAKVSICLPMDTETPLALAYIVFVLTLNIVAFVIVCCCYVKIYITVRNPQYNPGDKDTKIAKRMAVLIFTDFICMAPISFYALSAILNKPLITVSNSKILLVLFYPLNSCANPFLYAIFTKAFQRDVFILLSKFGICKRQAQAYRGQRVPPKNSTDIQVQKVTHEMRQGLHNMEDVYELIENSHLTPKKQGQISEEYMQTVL
Method in brief: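 TSHR-HEK293 cells (800/well) plated 18 h, then compounds with Ro20-1724 and TSH at 1.5 ng/mL final, 30 min at room temperature. cAMP quantified by HTRF (cAMP-d2/anti-cAMP-cryptate, 1 h); 15 concentrations in triplicate.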

[8] = target: Androgen receptor (Homo sapiens) (UniProt P10275); experiment: qHTS assay to identify small molecule agonists of the androgen receptor (AR) signaling pathway in the presence of an antagonist (AID 1259381); further: nearly all actives have a fitted effect of over 15% in size; further: potency means the concentration at half of the fitted maximal effect
Androgen receptor (Homo sapiens), sequence (P10275 whole entry, looked up): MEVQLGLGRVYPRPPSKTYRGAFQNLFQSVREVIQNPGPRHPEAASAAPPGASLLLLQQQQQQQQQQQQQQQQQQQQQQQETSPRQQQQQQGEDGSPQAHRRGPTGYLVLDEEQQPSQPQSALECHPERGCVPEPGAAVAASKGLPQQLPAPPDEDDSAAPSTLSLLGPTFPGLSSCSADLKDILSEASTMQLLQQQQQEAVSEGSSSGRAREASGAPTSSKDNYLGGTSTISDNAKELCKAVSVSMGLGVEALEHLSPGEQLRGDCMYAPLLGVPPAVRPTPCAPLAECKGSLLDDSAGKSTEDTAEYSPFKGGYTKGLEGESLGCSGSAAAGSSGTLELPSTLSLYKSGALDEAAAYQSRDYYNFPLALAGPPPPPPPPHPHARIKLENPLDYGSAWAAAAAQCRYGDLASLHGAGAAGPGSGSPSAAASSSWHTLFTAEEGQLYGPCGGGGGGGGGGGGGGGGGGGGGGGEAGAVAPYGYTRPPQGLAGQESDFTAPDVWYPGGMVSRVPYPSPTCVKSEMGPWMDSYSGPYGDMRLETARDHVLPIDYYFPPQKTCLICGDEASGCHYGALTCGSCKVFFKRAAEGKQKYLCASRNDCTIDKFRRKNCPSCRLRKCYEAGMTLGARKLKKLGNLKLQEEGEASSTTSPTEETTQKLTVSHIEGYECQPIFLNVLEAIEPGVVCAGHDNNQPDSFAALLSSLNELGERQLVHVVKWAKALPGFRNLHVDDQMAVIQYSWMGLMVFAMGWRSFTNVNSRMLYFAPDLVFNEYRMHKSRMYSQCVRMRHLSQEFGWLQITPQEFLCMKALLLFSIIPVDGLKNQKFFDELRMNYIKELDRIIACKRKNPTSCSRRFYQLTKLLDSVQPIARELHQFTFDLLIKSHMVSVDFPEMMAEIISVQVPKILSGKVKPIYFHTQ
Method in brief: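 Here, 15-concentration compound series were pin-transferred onto MDA-kb2 MMTV-luciferase cells already dosed with nilutamide (3.0uM final). After 16hr at 37C, ONE-Glo was added and luminescence read 30min later at room temperature.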

[9] = target: Estrogen receptor beta (Homo sapiens) (UniProt Q92731); experiment: qHTS assay to identify small molecule agonists of the estrogen receptor beta (ER-beta) signaling pathway (AID 1259377; active means well fitted activation curve with a large enough effect in the signal ratio in the repeat runs, not every such curve was filed as active; the % refers to the signal ratio; further: potency means the concentration at half of the fitted maximal effect)
Estrogen receptor beta (Homo sapiens), sequence (Q92731 whole entry, looked up, the tested form may be a part): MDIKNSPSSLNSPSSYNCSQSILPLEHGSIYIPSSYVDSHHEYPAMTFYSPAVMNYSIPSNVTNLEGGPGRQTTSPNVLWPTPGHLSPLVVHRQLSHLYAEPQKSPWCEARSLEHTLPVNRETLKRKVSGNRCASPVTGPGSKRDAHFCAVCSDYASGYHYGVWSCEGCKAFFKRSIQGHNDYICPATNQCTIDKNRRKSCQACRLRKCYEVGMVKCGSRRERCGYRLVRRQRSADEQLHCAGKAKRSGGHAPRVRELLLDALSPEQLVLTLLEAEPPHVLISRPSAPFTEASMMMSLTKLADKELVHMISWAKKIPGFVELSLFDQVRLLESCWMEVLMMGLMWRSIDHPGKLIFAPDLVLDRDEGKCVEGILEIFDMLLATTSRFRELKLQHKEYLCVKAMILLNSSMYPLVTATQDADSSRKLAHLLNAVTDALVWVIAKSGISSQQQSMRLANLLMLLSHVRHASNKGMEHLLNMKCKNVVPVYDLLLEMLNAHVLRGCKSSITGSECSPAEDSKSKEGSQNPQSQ
Method in brief: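 Agonist mode cell assay in GripTite HEK293T cells expressing an ER-beta fusion that drives beta-lactamase from an Upstream Activator Sequence; 16 hr compound exposure at 37C, then 2 h LiveBLAzer B/G FRET substrate at room temperature, fluorescence read-out.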

[10] = target: Estrogen receptor beta (Homo sapiens) (UniProt Q92731); experiment: qHTS assay to identify small molecule antagonists of the estrogen receptor beta (ER-beta) signaling pathway (AID 1259378; active means well fitted inhibition curve with a large enough effect in the signal ratio in the repeat runs, not every such curve was filed as active; the % refers to the signal ratio)
Method in brief: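 ER-beta-UAS-bla HEK293T cells in 2% charcoal-stripped FBS medium treated with compound plus 1nM final 17-beta-estradiol for 16 hr at 37C. Beta-lactamase reporter read by FRET substrate fluorescence after 2 hours at room temperature.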
On the % scale 0 is the no-effect control and ±100 the full control effect.

ClCCCl
inactive: Potency [1] | Potency [2] | outcome [3] | outcome [4]

Cc1ccc(S(=O)(=O)O)c(C)c1
inactive: Potency [1] | Potency [2] | Potency [5] | outcome [3] | outcome [4] | outcome [6] | outcome [7]

CCCCNc1ccc(C(=O)OCCN(C)C)cc1
inactive: Potency [1] | Potency [2] | Potency [5] | outcome [3] | outcome [6] | outcome [7]

CCC(C)(CCC(C)C)C(=O)O (stereo not drawn)
inactive: Potency [1] | Potency [2] | outcome [3]

CCCCOC(=O)c1ccccc1
inactive: Potency [1] | Potency [2] | Potency [8] | outcome [3] | outcome [4] | outcome [6]

CN(CCOc1ccc(NS(C)(=O)=O)cc1)CCc1ccc(NS(C)(=O)=O)cc1
inactive: Potency [1] | Potency [2] | Potency [5] | outcome [3] | outcome [4] | outcome [6]

Nc1ccc([N+](=O)[O-])c(N)c1
active: Potency [2] 29.9 µM
inactive: Potency [1] | Potency [5] | outcome [3] | outcome [4] | outcome [6]

COc1ccc(Br)c(C)c1
inactive: Potency [1] | Potency [2] | Potency [5] | outcome [3] | outcome [6]

CCNC(=O)C1CC(C)CCC1C(C)C (stereo not drawn)
inactive: Potency [1] | Potency [2] | outcome [3] | outcome [4] | outcome [6] | outcome [7]

COC(=O)C1CC(=O)C(C(=O)OC)CC1=O (stereo not drawn)
inactive: activity change, negative = inhibition [1] 0.93% [at 8.39 µM] | activity change, negative = cytotoxicity [2] 2.46% [at 8.39 µM] | activity change, negative = cytotoxicity [5] -5.74% [at 8.39 µM] | activity change, negative = cytotoxicity [3] 5.88% [at 8.39 µM] | cAMP activity change [6] 2.64% [at 8.39 µM]

Cc1ccccc1N=O
inactive: Potency [1] | Potency [2] | Potency [5] | outcome [3] | outcome [6] | outcome [7]

O=C1c2ccccc2C(=O)c2cc(S(=O)(=O)O)ccc21
inactive: Potency [1] | Potency [2] | Potency [5] | outcome [3] | outcome [4] | outcome [6] | outcome [7]

CCOc1cc(NC(C)=O)ccc1C(=O)OC
inactive: Potency [1] | Potency [2] | Potency [5] | outcome [3] | outcome [4] | outcome [6] | outcome [7]

COc1ccc2c(c1)C(=O)N(CCc1ccc(S(=O)(=O)NC(=O)NC3CCCCC3)cc1)C(=O)C2(C)C
inactive: Potency [1] | Potency [2] | outcome [3] | outcome [4] | outcome [6] | outcome [7]
active: Potency [8] 21.1 µM

C[Si](C)(C)C
inactive: Potency [1] | Potency [2] | Potency [5] | outcome [3] | outcome [6] | outcome [7]

On1nnc2ccccc21
active: Potency [5] 1.54 µM
inactive: Potency [1] | Potency [2] | outcome [4] | outcome [6] | outcome [7]

O=C1O[C@@H]2[C@@H](O)[C@H](O)O[C@@H]2[C@H]1O
inactive: Potency [9] | outcome [10] | Potency [2] | Potency [5] | outcome [3] | outcome [4] | outcome [6]

O=C(c1ccc(O)cc1)c1ccc(O)c(O)c1O
active: Potency [9] 15.4 µM
inactive: outcome [3]

Nc1cccc(O)c1
inactive: Potency [1] | Potency [2] | outcome [3] | outcome [4] | outcome [6] | outcome [7]

O=C(O)Cc1ccc(Cl)cc1Cl
inactive: Potency [9] | outcome [10] | Potency [2] | Potency [5] | Potency [8] | outcome [3] | outcome [4] | outcome [6] | outcome [7]

COc1ccc(C2CNC(=O)C2)cc1OC1CCCC1 (stereo not drawn)
inactive: Potency [9] | outcome [10] | Potency [2] | Potency [5] | outcome [3] | outcome [6] | outcome [7]

CCCCCCCCCCl
inactive: Potency [9] | outcome [10] | Potency [2] | Potency [5] | outcome [3] | outcome [6]

O=C1c2cccc3c2[C@H](CCC3)CN1[C@@H]1CN2CCC1CC2
inactive: Potency [2] | outcome [3] | outcome [4] | outcome [6] | outcome [7]

CCCCCCOc1ccccc1C(N)=O
inactive: Potency [9] | outcome [10] | Potency [5] | outcome [3] | outcome [4] | outcome [6] | outcome [7]

CC(C)(C)OC(=O)c1ccc(O)cc1
inactive: Potency [2] | Potency [5] | Potency [8] | outcome [3] | outcome [6] | outcome [7]

CC(C)(C)c1cc(CCC(=O)NN)cc(C(C)(C)C)c1O
inactive: Potency [1] | Potency [2] | outcome [3] | outcome [6] | outcome [7]

O=C(CCNNC(=O)c1ccncc1)NCc1ccccc1
inactive: Potency [1] | Potency [2] | outcome [3] | outcome [4] | outcome [6] | outcome [7]

Cc1cccc2nccnc12
inactive: Potency [9] | Potency [2] | Potency [5] | outcome [3] | outcome [4] | outcome [6] | outcome [7]

CCCCOCCOC(=O)COc1nc(Cl)c(Cl)cc1Cl
inactive: Potency [1] | Potency [2] | outcome [3] | outcome [4] | outcome [6] | outcome [7]

C=CC(OCC)OCC
inactive: Potency [9] | outcome [10] | Potency [2] | Potency [5] | outcome [3]

Brc1ccc(-c2ccccc2)cc1
inactive: Potency [2] | Potency [5] | outcome [3] | outcome [6]

CN1C(C)(C)CCCC1(C)C
inactive: Potency [1] | Potency [2] | outcome [3] | outcome [4] | outcome [6] | outcome [7]

CCc1ccc(C=O)cc1
inactive: Potency [1] | Potency [2] | outcome [3] | outcome [6] | outcome [7]

O=C(O)C(=O)Cc1ccccc1
inactive: Potency [9] | outcome [10] | Potency [2] | Potency [5] | Potency [8] | outcome [3] | outcome [4] | outcome [6] | outcome [7]

CCO[Si](CCCS)(OCC)OCC
inactive: Potency [9] | outcome [10] | Potency [2] | Potency [5] | outcome [3] | outcome [6] | outcome [7]

C[C@@H]1O[C@@H](O[C@@H]2[C@@H](O)[C@H](OCCc3ccc(O)c(O)c3)O[C@H](CO[C@@H]3O[C@H](CO)[C@@H](O)[C@H](O)[C@H]3O)[C@H]2OC(=O)/C=C/c2ccc(O)c(O)c2)[C@H](O)[C@H](O)[C@H]1O
inactive: Potency [1] | Potency [5] | outcome [3] | outcome [7]

COP(=O)(OC)OC(c1ccc(Cl)cc1)P(=O)(OC)OC (stereo not drawn)
inactive: Potency [2] | Potency [5] | outcome [3] | outcome [4] | outcome [6] | outcome [7]

CN(C)CCOCCO
inactive: Potency [1] | Potency [2] | outcome [3] | outcome [4] | outcome [6] | outcome [7]

CC(C)CC(C)CC(C)CC(C)COC(=O)c1ccccc1C(=O)OCC(C)CC(C)CC(C)CC(C)C (stereo not drawn)
inactive: Potency [2] | outcome [3] | outcome [6]

O=C1c2ccccc2C(=O)N1CCl
inactive: Potency [2] | Potency [8] | outcome [3] | outcome [4]

O=C(OCC1(COC(=O)c2cccnc2)CCCC(COC(=O)c2cccnc2)(COC(=O)c2cccnc2)C1O)c1cccnc1
inactive: Potency [1] | Potency [2] | outcome [3] | outcome [6] | outcome [7]

N[C@@H](CCC(=O)N[C@@H](CS)C(=O)NCC(=O)O)C(=O)O
inactive: activity change, negative = inhibition [1] 20% [at 19 µM] | activity change, negative = cytotoxicity [2] -2.43% [at 19 µM] | activity change, negative = cytotoxicity [3] 1.29% [at 19 µM] | cAMP activity change [6] 2.89% [at 18.9 µM] | activity change, negative = inhibition [7] 6.72% [at 19 µM]

CC(=C(CCOC(=O)C(C)C)SSC(CCOC(=O)C(C)C)=C(C)N(C=O)Cc1cnc(C)nc1N)N(C=O)Cc1cnc(C)nc1N
inactive: Potency [9] | outcome [10] | Potency [2] | Potency [5] | outcome [3] | outcome [4] | outcome [6] | outcome [7]

BrCCCCCBr
inactive: Potency [9] | Potency [2] | Potency [5] | outcome [3] | outcome [4] | outcome [6] | outcome [7]

O=C(O)Cc1cn(-c2ccccc2)nc1-c1ccc(Cl)cc1
inactive: Potency [1] | Potency [2] | outcome [3] | outcome [4] | outcome [6] | outcome [7]

NCCN1CCOCC1
inactive: Potency [9] | outcome [10] | Potency [2] | Potency [5] | outcome [3] | outcome [6] | outcome [7]

COc1ccc2c(c1OC)C(=O)O[C@@H]2[C@H]1c2c(cc3c(c2OC)OCO3)CCN1C
inactive: outcome [3] | outcome [6] | outcome [7]

COc1cc2c(cc1OC)[C@@H]1CC(=O)[C@@H](CC(C)C)CN1CC2
inactive: Potency [9] | Potency [2] | Potency [5] | outcome [3] | outcome [4] | outcome [6]

Nc1ccc2cc(S(=O)(=O)O)cc(O)c2c1
inactive: Potency [1] | Potency [5] | Potency [8] | outcome [3] | outcome [4]

CC(=O)Nc1cccc(C)c1
inactive: Potency [1] | Potency [2] | outcome [3] | outcome [4] | outcome [6] | outcome [7]

O=C(OCC(O)CO)c1ccccc1Nc1ccnc2c(C(F)(F)F)cccc12 (stereo not drawn)
inactive: Potency [2] | Potency [8] | outcome [3] | outcome [4] | outcome [6]

CC(=O)Nc1ccc(S(=O)(=O)Nc2ccc([N+](=O)[O-])cc2)cc1
active: Potency [2] 23.7 µM
inactive: Potency [5] | outcome [3] | outcome [4] | outcome [6]

CCCC/C=C/C=C\C=O
inactive: Potency [9] | Potency [2] | Potency [8] | outcome [3] | outcome [4] | outcome [6] | outcome [7]

CC(=O)/C=C/C1C(C)=CCC(C)C1(C)C (stereo not drawn)
inactive: Potency [9] | Potency [2] | Potency [5] | outcome [3] | outcome [4] | outcome [6] | outcome [7]

Reference: PubChem BioAssay (Tox21)
